Among the data in PubChem BioAssay (EPA / NIEHS) are AC50 and outcome values, retold here.

“And” between values parts separate entries of the source, which are not always exact repeats. Identical values can stand only once. Inconclusive results are not listed. The source holds several records for some structures; these can differ, active in one and inactive in another. The source made the active and inactive calls. The calls were made as follows: active = hit-call score of the fitted dose curve at least 0.9, where 1 is the maximum; inconclusive = response in the unintended direction; inactive = score below 0.9.

Assay [1] deals with Estrogen receptor (Homo sapiens) + Estrogen receptor beta (Homo sapiens) (UniProt P03372+Q92731). Put plainly: OT_ER_ERaERb_1440: Odyssey Thera (OT) 24-hour HEK293T Protein-Complementation Assay for Estrogen Receptor-alpha/-beta Homodimer (AID 2283356).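 Also: heteromer of ER alpha and ER beta binding domains; hits raise reporter fluorescence and both agonists and antagonists give an increase.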 The procedure, abridged:
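HEK293T stably expressing a PCA of ER alpha LBD (aa 310-547) and ER beta LBD (aa 263-489). After 24 h compound exposure, mean fluorescence intensity in nucleus (agonists) or nucleus and cytoplasm (antagonists) measured by laser scanning cytometry versus vehicle.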

Assay [2] addresses Estrogen receptor beta (Homo sapiens) (UniProt Q92731). The experiment in a line: OT_ER_ERbERb_0480: Odyssey Thera (OT) 8-hour HEK293T Protein-Complementation Assay for Estrogen Receptor-beta/-beta Homodimer (AID 2283357).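 Also: active means signal gain over DMSO baseline.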 The procedure, abridged:
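Readout: increase in mean fluorescence intensity (nucleus for agonists; nucleus plus cytoplasm for antagonists) relative to DMSO, from a reporter-fragment complementation of human ER-beta LBD homodimer in HEK293T cells dosed 8 hours.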

Assay [3] addresses human Peroxisome Proliferator-activated Receptor alpha (PPARa), PPARA (gene 5465) (UniProt Q07869). Put plainly: NVS_NR_hPPARa: NovaScreen (NVS) Nuclear Receptor Binding Assay for human Peroxisome Proliferator-activated Receptor alpha (PPARa) (AID 2283359).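 Also: activity means loss of TR-FRET signal versus DMSO baseline.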 The procedure, abridged:
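Cell-free binding assay with extracted human protein, read by TR-FRET 1 h after chemical dosing. Loss of signal relative to DMSO baseline indicates binding. Primary screen used duplicate single concentration (25 uM); actives followed up in concentration series.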

The target of assay [4] is Peroxisome proliferator-activated receptor gamma (Homo sapiens) (UniProt P37231). Put plainly: NVS_NR_hPPARg: NovaScreen (NVS) Nuclear Receptor Binding Assay for human Peroxisome Proliferator-activated Receptor gamma (PPARg) (AID 2283370). An outline of the steps:
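Cell-free fluorescence polarization binding to human PPARg protein, read 2 h after dosing. Primary screen in duplicate at 25 uM, actives followed in concentration series; loss of signal relative to DMSO scored.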

For assay [5], the target named is mouse Estrogen Receptor alpha (Era), Esr1 (gene 13982) (UniProt P19785). The experiment in a line: NVS_NR_mERa: NovaScreen (NVS) Nuclear Receptor Binding Assay for mouse Estrogen Receptor alpha (Era) (AID 2283378).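 Also: hit means loss of bound radioligand signal relative to DMSO.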 The procedure, abridged: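 Cell-free radioligand competitive displacement binding, read by filter-based scintillation counting 18 h after dosing. Primary screen run in duplicate at 25 uM, actives retested in concentration series; loss of signal versus DMSO.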

Assay [6] addresses Estrogen receptor beta (Homo sapiens) (UniProt Q92731). Put plainly: OT_ER_ERbERb_1440: Odyssey Thera (OT) 24-hour HEK293T Protein-Complementation Assay for Estrogen Receptor-beta/-beta Homodimer (AID 2283380).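 Also: fluorescence gain from ER beta LBD homodimer complementation read by laser scanning cytometry; scored as signal increase over DMSO baseline for both agonists and antagonists.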 The procedure, abridged: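 HEK293T cells stably expressing human ER-beta LBD (aa 310-547) PCA homodimer pair, dosed 24 h; formaldehyde-fixed, Draq5-stained. Readout: increase in nuclear (agonist) or nuclear plus cytoplasmic (antagonist) fluorescence intensity versus DMSO, gain-of-signal fitting.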

The target in a further assay is PGR (gene 5241) (UniProt P06401). The experiment in a line: NVS_NR_hPR: NovaScreen (NVS) Nuclear Receptor Binding Assay for human Progestron Receptor (PR) (AID 2283360).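 Also: active means loss of bound radioligand signal versus DMSO baseline.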 The procedure, abridged: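 Competitive displacement of a labelled radioligand from T47D-derived receptor protein is measured in a cell-free format. Initial testing uses 25 uM in duplicate, with positive and negative controls on every plate.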

Assay [7] concerns the target Retinoic acid receptor alpha (Homo sapiens) (UniProt P10276). Put plainly: NVS_NR_hRARa_Agonist: NovaScreen (NVS) Nuclear Receptor Binding Assay for human Retinoic Acid Alpha Receptor Agonism (RAR) (AID 2283361). An outline of the steps:
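Cell-free TR-FRET binding read-out with extracted human RARα protein, read 2 h after compound addition. Gain of signal scored against DMSO baseline. Primary screen at a single 25 uM in duplicate; actives then retested in concentration series.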

For assay [8], the target named is rat Androgen Receptor (AR), Ar (gene 24208) (UniProt P15207). The experiment in a line: NVS_NR_rAR: NovaScreen (NVS) Nuclear Receptor Binding Assay for rat Androgen Receptor (AR) (AID 2283366). An outline of the steps: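 Cell-free radioligand binding on extracts of prostate from testosterone-pretreated rats, read by filter-based scintillation counting 18 h after dosing. Loss of bound signal fitted positively versus DMSO; primary screen in duplicate at 25 uM, actives followed up in concentration series.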

Assay [9] concerns the target Agonist Androgen Response Element (ARE), AR (gene 367) (UniProt P10275). Put plainly: OT_AR_ARELUC_AG_1440: Odyssey Thera (OT) 24-hour CHO-K1 Luciferase Assay for Agonist Androgen Response Element (ARE) (AID 2283379). The procedure, abridged: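 Seed CHO-K1 cells; dose compounds for 24 h; add D-luciferin plus ATP in PBS; read luminescence. Signal increase relative to vehicle defines agonist activity, with at least 3 replicate wells per sample.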

Assay [10] addresses Retinoic acid receptor alpha (Homo sapiens) (UniProt P10276). The experiment in a line: NVS_NR_hRAR_Antagonist: NovaScreen (NVS) Nuclear Receptor Binding Assay for human Retinoic Acid Alpha Receptor Antagonism (RAR) (AID 2283358). The procedure, abridged:
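Cell-free TR-FRET binding assay on extracted receptor protein, run in antagonist mode; signal read 2 hours after chemical dosing. Loss of signal was fitted relative to DMSO baseline. Screened at 25 uM in duplicate, actives followed up in concentration series.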

In assay [11] the test system is guinea pig Dopamine Transporter (DAT), gene 100714898. Put plainly: NVS_TR_gDAT: NovaScreen (NVS) Transporter Assay for guinea pig Dopamine Transporter (DAT) (AID 2283369).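 Also: active compounds lower bound radioligand signal relative to DMSO.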 An outline of the steps:
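Guinea pig striatal membranes, cell-free radioligand binding with filter-based scintillation counting, read 2 h after dosing. Loss of signal versus DMSO baseline; single-concentration primary (25 uM) then concentration-response up to 50 uM.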

For assay [12], the target named is human Norepinephrine Transporter (NET), SLC6A2 (gene 6530) (UniProt P23975). Put plainly: NVS_TR_hNET: NovaScreen (NVS) Transporter Assay for human Norepinephrine Transporter (NET) (AID 2283377).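 Also: cell-free membrane protein extracted from CHO cells expressing human NET.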 An outline of the steps:
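Radioligand binding to human NET in cell-free CHO-derived protein preparations, read by filter-based scintillation counting 1 hour after dosing. Loss of signal versus DMSO baseline indicated displacement; primary screening in duplicate at 25 uM, actives then titrated.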

Sequence of Estrogen receptor beta (Homo sapiens) (Q92731 whole entry, looked up, the tested form may be a part): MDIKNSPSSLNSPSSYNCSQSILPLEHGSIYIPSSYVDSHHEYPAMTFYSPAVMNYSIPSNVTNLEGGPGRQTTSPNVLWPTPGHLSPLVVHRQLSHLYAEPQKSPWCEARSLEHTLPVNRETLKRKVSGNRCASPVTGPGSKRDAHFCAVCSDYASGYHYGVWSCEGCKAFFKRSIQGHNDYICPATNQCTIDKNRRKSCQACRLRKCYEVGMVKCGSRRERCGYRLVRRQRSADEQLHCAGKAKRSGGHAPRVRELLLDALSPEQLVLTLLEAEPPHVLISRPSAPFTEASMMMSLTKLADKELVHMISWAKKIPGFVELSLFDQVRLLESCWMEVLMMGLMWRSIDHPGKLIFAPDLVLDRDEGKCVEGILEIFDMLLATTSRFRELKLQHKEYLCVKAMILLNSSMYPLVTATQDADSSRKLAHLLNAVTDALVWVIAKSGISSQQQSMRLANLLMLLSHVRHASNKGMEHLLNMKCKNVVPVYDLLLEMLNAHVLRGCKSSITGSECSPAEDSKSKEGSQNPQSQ
Sequence of PGR (gene 5241) (P06401 whole entry, looked up): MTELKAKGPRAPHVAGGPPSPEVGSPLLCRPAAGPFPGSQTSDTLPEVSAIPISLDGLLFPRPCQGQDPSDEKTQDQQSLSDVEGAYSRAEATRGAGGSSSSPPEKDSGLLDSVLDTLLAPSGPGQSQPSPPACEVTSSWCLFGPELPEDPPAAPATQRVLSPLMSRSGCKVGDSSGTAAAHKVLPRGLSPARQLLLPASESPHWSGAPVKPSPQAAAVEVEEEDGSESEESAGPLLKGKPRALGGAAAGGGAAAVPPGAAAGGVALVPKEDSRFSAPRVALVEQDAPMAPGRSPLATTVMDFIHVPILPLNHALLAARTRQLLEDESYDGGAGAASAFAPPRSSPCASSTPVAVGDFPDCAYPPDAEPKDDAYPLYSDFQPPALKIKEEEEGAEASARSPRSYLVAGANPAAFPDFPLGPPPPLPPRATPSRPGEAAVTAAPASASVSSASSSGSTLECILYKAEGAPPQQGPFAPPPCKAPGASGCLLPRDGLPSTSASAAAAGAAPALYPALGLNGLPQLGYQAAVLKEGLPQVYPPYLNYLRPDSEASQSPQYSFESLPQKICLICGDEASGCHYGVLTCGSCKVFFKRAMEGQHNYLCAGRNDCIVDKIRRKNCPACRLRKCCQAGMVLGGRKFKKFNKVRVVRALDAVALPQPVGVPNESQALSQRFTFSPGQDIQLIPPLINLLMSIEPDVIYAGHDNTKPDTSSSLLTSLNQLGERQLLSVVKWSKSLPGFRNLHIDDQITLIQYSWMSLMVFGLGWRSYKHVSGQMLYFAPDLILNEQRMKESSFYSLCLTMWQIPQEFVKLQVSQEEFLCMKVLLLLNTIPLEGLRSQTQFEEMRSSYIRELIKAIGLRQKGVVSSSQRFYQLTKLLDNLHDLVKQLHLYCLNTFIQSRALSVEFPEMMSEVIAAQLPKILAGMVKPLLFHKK
Sequence of mouse Estrogen Receptor alpha (Era), Esr1 (gene 13982) (P19785 whole entry, looked up): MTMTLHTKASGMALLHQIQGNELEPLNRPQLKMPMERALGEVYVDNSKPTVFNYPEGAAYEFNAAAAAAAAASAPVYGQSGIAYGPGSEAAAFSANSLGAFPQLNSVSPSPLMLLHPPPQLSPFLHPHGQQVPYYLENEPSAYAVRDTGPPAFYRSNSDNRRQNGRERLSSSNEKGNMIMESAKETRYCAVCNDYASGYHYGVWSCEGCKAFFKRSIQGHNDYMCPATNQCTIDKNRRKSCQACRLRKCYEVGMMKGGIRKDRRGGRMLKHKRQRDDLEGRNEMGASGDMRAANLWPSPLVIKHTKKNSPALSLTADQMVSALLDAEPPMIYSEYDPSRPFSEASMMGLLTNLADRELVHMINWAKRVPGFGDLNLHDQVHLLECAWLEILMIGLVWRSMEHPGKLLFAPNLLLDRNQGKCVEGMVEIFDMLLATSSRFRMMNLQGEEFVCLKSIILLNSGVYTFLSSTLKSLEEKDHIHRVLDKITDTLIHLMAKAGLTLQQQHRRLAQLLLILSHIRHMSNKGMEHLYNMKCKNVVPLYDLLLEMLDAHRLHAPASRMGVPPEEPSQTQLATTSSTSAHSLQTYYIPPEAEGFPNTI
Sequence of Peroxisome proliferator-activated receptor gamma (Homo sapiens) (P37231 whole entry, looked up): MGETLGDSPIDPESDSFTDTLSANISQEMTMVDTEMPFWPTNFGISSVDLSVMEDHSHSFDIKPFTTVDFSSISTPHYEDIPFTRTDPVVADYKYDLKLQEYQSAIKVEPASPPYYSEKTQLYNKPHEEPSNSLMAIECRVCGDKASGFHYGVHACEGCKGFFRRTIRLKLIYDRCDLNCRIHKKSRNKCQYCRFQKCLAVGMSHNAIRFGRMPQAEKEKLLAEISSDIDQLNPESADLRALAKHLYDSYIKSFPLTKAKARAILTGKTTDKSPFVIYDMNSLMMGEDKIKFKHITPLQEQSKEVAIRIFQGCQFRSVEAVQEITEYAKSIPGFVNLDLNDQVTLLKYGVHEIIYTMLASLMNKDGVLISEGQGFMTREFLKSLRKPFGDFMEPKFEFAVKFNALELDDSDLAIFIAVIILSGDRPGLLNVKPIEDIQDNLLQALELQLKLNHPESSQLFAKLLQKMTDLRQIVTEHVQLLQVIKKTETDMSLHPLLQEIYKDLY
Sequence of Retinoic acid receptor alpha (Homo sapiens) (P10276 whole entry, looked up): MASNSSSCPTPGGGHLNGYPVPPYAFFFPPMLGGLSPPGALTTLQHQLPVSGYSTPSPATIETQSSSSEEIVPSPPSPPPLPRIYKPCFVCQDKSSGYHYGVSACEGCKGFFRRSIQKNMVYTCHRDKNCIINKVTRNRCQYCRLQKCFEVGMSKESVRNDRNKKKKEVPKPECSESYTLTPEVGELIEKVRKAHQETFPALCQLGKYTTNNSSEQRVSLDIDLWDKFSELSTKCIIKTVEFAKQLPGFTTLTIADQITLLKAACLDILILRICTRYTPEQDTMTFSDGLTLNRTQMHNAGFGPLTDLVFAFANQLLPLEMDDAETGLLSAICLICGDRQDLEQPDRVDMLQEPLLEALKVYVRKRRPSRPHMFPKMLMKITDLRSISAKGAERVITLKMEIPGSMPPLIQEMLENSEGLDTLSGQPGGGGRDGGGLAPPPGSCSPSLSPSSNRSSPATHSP
Sequence of rat Androgen Receptor (AR), Ar (gene 24208) (P15207 whole entry, looked up): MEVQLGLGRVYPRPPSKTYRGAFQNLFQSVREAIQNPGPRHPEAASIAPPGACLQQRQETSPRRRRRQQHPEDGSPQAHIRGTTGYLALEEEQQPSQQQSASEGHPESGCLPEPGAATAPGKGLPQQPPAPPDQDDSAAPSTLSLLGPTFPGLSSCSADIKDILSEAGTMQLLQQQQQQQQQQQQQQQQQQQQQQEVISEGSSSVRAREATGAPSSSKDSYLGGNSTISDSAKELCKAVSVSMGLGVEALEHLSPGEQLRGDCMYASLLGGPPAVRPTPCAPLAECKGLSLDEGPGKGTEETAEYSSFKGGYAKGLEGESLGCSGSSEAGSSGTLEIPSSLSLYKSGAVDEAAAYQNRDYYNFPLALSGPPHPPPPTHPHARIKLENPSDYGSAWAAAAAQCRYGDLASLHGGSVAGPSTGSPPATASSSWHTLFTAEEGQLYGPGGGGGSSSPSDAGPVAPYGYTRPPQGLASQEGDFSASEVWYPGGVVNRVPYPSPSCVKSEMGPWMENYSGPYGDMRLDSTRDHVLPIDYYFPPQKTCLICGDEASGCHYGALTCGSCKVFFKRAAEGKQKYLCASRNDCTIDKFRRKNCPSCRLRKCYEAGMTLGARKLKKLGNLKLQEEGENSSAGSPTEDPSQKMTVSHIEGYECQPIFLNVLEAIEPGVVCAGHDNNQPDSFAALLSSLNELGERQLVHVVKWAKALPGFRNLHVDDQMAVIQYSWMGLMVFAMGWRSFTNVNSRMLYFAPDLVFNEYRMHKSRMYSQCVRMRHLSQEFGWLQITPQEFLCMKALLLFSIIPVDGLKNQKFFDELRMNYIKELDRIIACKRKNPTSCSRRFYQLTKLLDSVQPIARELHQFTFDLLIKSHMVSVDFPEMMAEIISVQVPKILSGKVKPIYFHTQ
Sequence of Agonist Androgen Response Element (ARE), AR (gene 367) (P10275 whole entry, looked up): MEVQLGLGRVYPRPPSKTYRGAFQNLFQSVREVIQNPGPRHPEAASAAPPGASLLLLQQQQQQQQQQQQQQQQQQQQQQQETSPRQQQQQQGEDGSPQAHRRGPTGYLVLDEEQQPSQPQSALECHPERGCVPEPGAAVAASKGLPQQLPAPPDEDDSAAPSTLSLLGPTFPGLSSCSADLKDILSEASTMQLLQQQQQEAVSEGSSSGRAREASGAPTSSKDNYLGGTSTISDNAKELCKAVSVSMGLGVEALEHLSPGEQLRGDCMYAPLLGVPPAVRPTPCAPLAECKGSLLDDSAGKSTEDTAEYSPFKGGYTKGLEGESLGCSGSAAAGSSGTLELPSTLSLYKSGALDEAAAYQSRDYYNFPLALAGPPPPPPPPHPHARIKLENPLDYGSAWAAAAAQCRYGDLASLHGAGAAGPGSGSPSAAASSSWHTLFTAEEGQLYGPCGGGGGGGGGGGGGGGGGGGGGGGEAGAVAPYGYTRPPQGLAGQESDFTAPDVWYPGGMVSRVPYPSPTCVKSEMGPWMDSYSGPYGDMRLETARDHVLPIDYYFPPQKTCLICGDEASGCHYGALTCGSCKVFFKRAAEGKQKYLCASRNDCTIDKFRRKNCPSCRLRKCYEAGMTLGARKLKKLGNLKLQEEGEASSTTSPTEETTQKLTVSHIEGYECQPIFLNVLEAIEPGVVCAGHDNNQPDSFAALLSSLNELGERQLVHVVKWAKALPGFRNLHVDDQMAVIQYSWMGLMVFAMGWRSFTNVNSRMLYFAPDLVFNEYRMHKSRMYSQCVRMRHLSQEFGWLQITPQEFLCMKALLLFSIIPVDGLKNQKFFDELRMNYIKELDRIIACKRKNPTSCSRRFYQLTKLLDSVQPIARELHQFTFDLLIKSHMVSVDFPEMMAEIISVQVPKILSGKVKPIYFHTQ

Regarding `CC(C)CCCCCCc1ccc(O)cc1`, the AC50 in assay [1] was 2.25 µM (active) and 2.44 µM (active); in assay [2] it was 836 nM (active) and 1.48 µM (active) and 1.04 µM (active); in assay [5] it was 3.14 µM (active) and 7.57 nM (active) and 7.26 µM (active); in [6], 1.2 µM (active) and 1.06 µM (active) and 1.25 µM (active). In addition, the molecule was classed as inactive in assay [3], in assay [4] and in [5].
Regarding `CCCCC(CC)CN1C(=O)C2C3C=CC(C3)C2C1=O` (configuration not stated), the result (in [1]; in [2]; with PGR (gene 5241); in [4]; in [6]) was inactive.
On to `O=C(c1ccc(O)cc1O)c1ccc(O)cc1O`, for which the AC50 in assay [1] was 12.6 µM (active) and 8.31 µM (active) and 9.09 µM (active); in assay [2], 1.6 µM (active) and 1.63 µM (active) and 1.4 µM (active); with PGR (gene 5241) it was 11.2 µM (active); in assay [7], 25 µM (active) and 33.4 µM (active); in [8], 7.84 µM (active) [middle of 4 runs]; in assay [4] it was 40.4 µM (active). Further, the AC50 in [5] is 470 nM (active) and 647 nM (active) and 1.69 µM (active); in assay [9], 722 nM (active) and 29.3 µM (active); in assay [6], 2.09 µM (active) and 2.02 µM (active) and 2.21 µM (active). In addition, the call in assay [7], in assay [4], in assay [5] and in assay [9] was inactive.
As to `COC(=O)c1ccccc1C(=O)O`, the outcome in assay [1], in assay [2], in assay [10], in assay [4] and in assay [6] was inactive.
Turning to `CCOC(=O)COc1cc(-n2ncc(C(F)(F)F)c(C)c2=O)c(F)cc1Cl`, the result in [1], in [4], in assay [9] and in assay [6] was inactive.
`N#CSCSc1nc2ccccc2s1`: the outcome (in [1]; in assay [2]; in the assay with PGR (gene 5241); in [4]; in assay [12]; in assay [9]) was inactive. Further, the molecule was classed as inactive in [6]. The results for the AC50 in assay [11] and in assay [12] were 42.1 µM (active) and 11.2 µM (active), respectively.
For `CCSC(=O)N(CC(C)C)CC(C)C`, the outcome in assay [1], in assay [2], in [9] and in assay [6] was inactive.
On to `CCCOC(=O)c1ccc(C(=O)OCCC)nc1`, for which the outcome in assay [1], in assay [2], in [9] and in [6] was inactive.
Regarding `C#CCOC(=O)[C@@H](C)Oc1ccc(Oc2ncc(Cl)cc2F)cc1`, the result in assay [1], in [2], in [4] and in [6] was inactive.
For the molecule `O=C(O)C1(C(=O)Nc2ccc(Cl)cc2Cl)CC1`, the result (in assay [1]; in [2]; in [10]; with PGR (gene 5241); in [9]; in assay [6]) was inactive. Besides, the half-maximal activity concentration (AC50) in assay [4] is 8.65 µM (active).
